Measurements: ChEMBL document CHEMBL4296182, “CO-ADD screening of NIH NCI Diversity Set V”
For part of these data: Measured potencies and affinities stand elsewhere.

What was measured:
Staphylococcus aureus = assay: Antibacterial activity against Staphylococcus aureus MRSA ATCC 43300 (CO-ADD:GP_020); MIC in CAMBH media using NBS plates, by Resazurin F(560/590); format: functional; conditions: Concentration 20 uM, ASSAY_TEST Inhibition of Bacterial Growth, detection method Resazurin, Fluorescence (ex560/em590), MEDIA CAMHB, plate type 384well, CORNING #3640, time 18 hr
Acinetobacter baumannii = assay: Antibacterial activity against Acinetobacter baumannii ATCC 19606 (CO-ADD:GN_034); MIC in CAMBH media using NBS plates, by Resazurin F(560/590); format: functional; conditions: Concentration 20 uM, ASSAY_TEST Inhibition of Bacterial Growth, detection method Resazurin, Fluorescence (ex560/em590), MEDIA CAMHB, plate type 384well, CORNING #3640, time 18 hr
Escherichia coli = assay: Antibacterial activity against Escherichia coli ATCC 25922 (CO-ADD:GN_001); MIC in CAMBH media using NBS plates, by Resazurin F(560/590); format: functional; conditions: Concentration 20 uM, ASSAY_TEST Inhibition of Bacterial Growth, detection method Resazurin, Fluorescence (ex560/em590), MEDIA CAMHB, plate type 384well, CORNING #3640, time 18 hr
Klebsiella pneumoniae = conditions: Concentration 20 uM; ASSAY_TEST Inhibition of Bacterial Growth; detection method Absorption (OD600); MEDIA CAMHB; plate type 384well; NBS; CORNING #3640; time 18 hr
Candida albicans = conditions: 20 µM
Cryptococcus neoformans = conditions: Concentration 20 uM; ASSAY_TEST Inhibition of Fungal Growth; detection method Resazurin; Absorption (OD600-OD570); plate type 384well; NBS; CORNING #3640

Row | Compound | Inhibition (Staphylococcus aureus) | Inhibition (Acinetobacter baumannii) | Inhibition (Escherichia coli) | Inhibition (Klebsiella pneumoniae) | Inhibition (Candida albicans) | Inhibition (Cryptococcus neoformans)
1 | COc1cc(/N=N/c2cccc(S(N)(=O)=O)c2)c2ccccc2c1N | -2.34% | 3.92% | -3.15% | 14.2% | 0.44% | -17.61%
2 | NC(=O)c1ccc(/N=N/c2c(O)c3ccccc3[nH]c2=O)cc1 | 1.45% | 0.09% | 1.38% | 17.01% | 24% | -1.63%
3 | CCCOc1nc2c(c(=O)n(C)c(=O)n2C)n1C | 17.4% | 10% | 3.82% | -6.25% | 1.36% | -4.51%
4 | Cn1ncc2c(Nc3cccc(Cl)c3)nc(Nc3cccc(Cl)c3)nc21 | 15.88% | -2.31% | 4.26% | 11.58% | -1.22% | -11.25%
5 | C#CC1(N2CCCCC2)CCCCC1 | 17.84% | -17.5% | 12.63% | -1.14% | -1.65% | -12.88%
6 | Cc1ccc2c(c1)sc1nncn12 | 15.32% | -15.79% | 12.68% | 5.69% | -0.75% | -11.46%
7 | [O-][n+]1ccc(CC(O)(C(F)(F)F)C(F)(F)F)cc1 | -9.72% | -5.31% | -11.83% | 9.87% | 4.37% | -2.34%
8 | Cc1cc2c(c(C#N)c1C)NC=NC2C (stereo not drawn) | 11.79% | -0.59% | 15.46% | 8.12% | -2.89% | -13.76%
9 | Cc1nc(Br)c(Br)c(C)c1Br | 1.89% | -12.31% | 7.33% | 11.41% | 4.5% | -9.77%
10 | O=C(O)c1ccccc1C(=O)Nc1cccc([N+](=O)[O-])c1 | -4.11% | -9.98% | -2.38% | 3.82% | 3.86% | -3.03%
11 | Cc1cccc(N=C(S)Nc2cccc(C)n2)n1 | 2.02% | 12.82% | 3.58% | 8.62% | 3.4% | -9.05%
12 | COc1ccc2nc(-c3ccc(Cl)cc3)cc(C(=O)O)c2c1 | -2.13% | -6.37% | 6.47% | 11.49% | 35.6% | -9.35%
13 | Cl/N=C1/C=CC=C/C1=N/Cl | -18.23% | -7.09% | 4.05% | -1.59% | -1.15% | -1.81%
14 | CC1=CC(=O)Nc2cncnc2N1 | 4.06% | -8.47% | 8.98% | 13.83% | 0.16% | 0.91%
15 | Oc1cccc2cnccc12 | -5.81% | 3.26% | 3.71% | 12.61% | 1% | 3.35%
16 | N#C/N=C/N1CC=C(c2ccc(Cl)cc2)CC1 | 11.33% | 10.12% | 1.23% | 20.23% | 8.73% | -3.92%
17 | COc1cc(C(=O)c2cocc2C(=O)c2ccc3c(c2)OCO3)cc(OC)c1OC | 27.15% | -6.33% | 12.62% | 6.01% | 3.29% | 14.1%
18 | CCCCN1C(=O)CC2CCOC21C (stereo not drawn) | 9.16% | -12.54% | 6.99% | 9.62% | 10.6% | -12.41%
19 | Cc1c2cnccc2c(C)c2c1c1ccccc1n2CCOC(=O)c1ccccc1 | -1.71% | 14.72% | 4.49% | 5.61% | 22.1% | -19.42%

Row | Compound | Inhibition (Staphylococcus aureus) | Inhibition (Acinetobacter baumannii) | Inhibition (Escherichia coli) | Inhibition (Klebsiella pneumoniae) | Inhibition (Candida albicans) | Inhibition (Cryptococcus neoformans)
20 | CC1=CC(=C2C=CC(=O)C=C2)C=C(C)N1C | 0.37% | -6.52% | 4.86% | -4.58% | 4.83% | -12.1%
21 | O=C(O)C(Cc1c[nH]c2ccccc12)N1C(=O)c2ccccc2C1=O (stereo not drawn) | 3.51% | 4.73% | -5.16% | 9.04% | 3.93% | 13.59%
22 | O=C(Nc1ccc(Br)c2ccccc12)c1ccc2ccccc2c1O | 0.57% | -4.06% | -4.98% | 22.07% | 4.96% | 1.39%
23 | Nc1nc2c[nH]c(N)nc-2n1 | -4.21% | 2.13% | 5.84% | 7.49% | 3.2% | -2.1%
24 | O=C1CCCC1C(=O)Nc1ccc2ccccc2c1 (stereo not drawn) | 9.31% | 10.21% | -4.09% | 17.7% | 10.3% | -1.69%
25 | CCN(CC)CCNC(=O)C(Cl)=C1C(Cl)=C(Cl)C(Cl)=C1Cl | 7.61% | 6.92% | -4.74% | 29.33% | 1.86% | -2.01%
26 | CN(C)N1C(=O)c2c(Cl)c(Cl)c(Cl)c(Cl)c2C1=O | 2.83% | 0.5% | 6.02% | 6.84% | 1.54% | 46.33%
27 | Cn1c(=O)c2c(nc(N3CCOCC3)n2C)n(C)c1=O | 9.23% | 6.55% | 2.94% | 9.52% | 2.91% | -9.23%
28 | O=C(O)CCC(=O)c1ccc2ccc3cccc4ccc1c2c34 | -4.99% | 9.69% | -8.48% | 28.79% | 21.7% | -11.75%
29 | O=C(O)/C=C\C(=O)Nc1nccs1 | 6.29% | -13.11% | 4.99% | 25.17% | 0.91% | -1.21%
30 | Cc1ccc(NC(=O)N2CCCCC2)cc1NC(=O)N1CCCCC1 | -1.56% | 7.43% | 3.01% | 16.93% | 3.17% | 1.83%
31 | NC(=O)c1nc2c([nH]c1=O)CCCC2 | 15.95% | -15.59% | 13.49% | -0.68% | -0.94% | -4.35%
32 | CCC1=C(c2ccc(OC)cc2)CCC(C(=O)O)C1C (stereo not drawn) | 20.78% | 6.76% | -4.91% | 12.8% | 12.4% | -6.31%
33 | COc1ccc(NC(=O)CC(C)=O)c(OC)c1 | 5.13% | -8.6% | 1.4% | 22.3% | 0.23% | -3.01%
34 | COC(=O)Cc1[nH]c(O)nc1C(=O)OC | 5.51% | -8.26% | 3.06% | 20.66% | -0.45% | -7.96%
35 | Oc1nccc(SCc2ccc(Cl)cc2Cl)n1 | 9.05% | 6.51% | 5.78% | 11.54% | 6.12% | -13.08%
36 | CC(C)(C)c1ccc(C(=O)N2CCOC23CCCCC3)cc1 | 6.69% | 7.06% | 4.56% | 2.74% | 2.86% | -8.62%
37 | CC1(C)CC[C@]2(C(=O)n3ccnc3)CC[C@]3(C)[C@H](C(=O)C=C4[C@@]5(C)C=C(C#N)C(=O)C(C)(C)[C@@H]5CC[C@]43C)[C@@H]2C1 | -14.27% | -18.52% | 7.42% | 10.75% | 4.81% | -0.45%
38 | O=C(Nc1ccc(C(=O)O)c(O)c1)c1ccccc1 [BENZOYLPAS] | -3.42% | -17.37% | 4.17% | 3.36% | 6.26% | -5.98%
